Assay outcomes from PubChem.
ASK1 primary = inhibitors of human ASK1 kinase. Q99683. AlphaScreen MKK6 phosphorylation by ASK1, luminescence. inhibition, % at 7.44 µM. hit rate 0.99% among 22,000. AID 1159602; in the data active = inhibition above about 35%
Target sequence (Q99683 whole entry, looked up): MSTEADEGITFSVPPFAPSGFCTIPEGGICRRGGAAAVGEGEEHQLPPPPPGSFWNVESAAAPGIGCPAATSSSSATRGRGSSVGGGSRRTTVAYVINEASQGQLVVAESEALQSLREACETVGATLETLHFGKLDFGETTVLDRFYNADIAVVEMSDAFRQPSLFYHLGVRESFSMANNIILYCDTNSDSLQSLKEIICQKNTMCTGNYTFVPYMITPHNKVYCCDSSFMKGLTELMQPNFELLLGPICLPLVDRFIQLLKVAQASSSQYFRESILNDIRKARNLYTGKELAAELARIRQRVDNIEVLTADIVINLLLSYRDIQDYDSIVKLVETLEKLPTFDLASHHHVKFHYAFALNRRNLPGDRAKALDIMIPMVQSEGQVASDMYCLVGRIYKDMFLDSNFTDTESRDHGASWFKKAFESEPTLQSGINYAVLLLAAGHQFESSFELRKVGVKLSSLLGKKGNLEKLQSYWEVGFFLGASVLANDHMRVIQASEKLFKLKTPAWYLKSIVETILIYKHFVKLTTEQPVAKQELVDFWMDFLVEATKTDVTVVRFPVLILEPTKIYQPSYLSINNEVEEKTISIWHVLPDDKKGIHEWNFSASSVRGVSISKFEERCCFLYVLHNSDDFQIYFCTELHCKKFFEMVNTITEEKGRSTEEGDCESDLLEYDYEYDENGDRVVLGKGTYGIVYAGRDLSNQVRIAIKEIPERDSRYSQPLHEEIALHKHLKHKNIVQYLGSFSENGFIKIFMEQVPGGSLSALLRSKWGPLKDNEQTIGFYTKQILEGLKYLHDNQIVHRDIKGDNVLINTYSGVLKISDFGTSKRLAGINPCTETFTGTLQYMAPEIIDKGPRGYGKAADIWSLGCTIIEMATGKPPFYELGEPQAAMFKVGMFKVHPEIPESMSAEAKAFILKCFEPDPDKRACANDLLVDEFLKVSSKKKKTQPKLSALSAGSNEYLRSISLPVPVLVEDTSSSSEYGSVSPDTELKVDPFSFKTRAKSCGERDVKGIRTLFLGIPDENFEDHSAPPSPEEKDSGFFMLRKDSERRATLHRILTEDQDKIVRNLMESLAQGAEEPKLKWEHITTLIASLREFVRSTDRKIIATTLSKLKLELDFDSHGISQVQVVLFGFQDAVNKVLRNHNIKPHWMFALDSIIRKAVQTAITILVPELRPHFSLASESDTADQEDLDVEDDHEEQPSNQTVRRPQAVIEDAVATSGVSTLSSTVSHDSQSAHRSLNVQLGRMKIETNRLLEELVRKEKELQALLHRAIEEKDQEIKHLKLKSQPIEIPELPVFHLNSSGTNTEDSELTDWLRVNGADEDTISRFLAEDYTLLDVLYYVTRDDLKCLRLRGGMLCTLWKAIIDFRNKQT
ULK1 primary = inhibitors of human ULK1 kinase. O75385. AlphaScreen Atg13 phosphorylation by ULK1, luminescence. inhibition, % at 5.96 µM. hit rate 1.9% among 30,000; in the data active = inhibition above about 43%
Numbers stand for hits; i = inactive; nt = not tested or not shown. Sampled rows, rich in hits. Any-hit rate of the full collection: about 2.5%.

SMILES	ASK1 primary	ULK1 primary
FC(F)(F)c1ccc(Nc2nc(Nc3ccc(N4CCOCC4)cc3)c3ncn(-c4ccsc4)c3n2)cc1	i	i
Cc1ncn(-c2ccc(Nc3ncc4cccc(-c5cnn(CCN6CCOCC6)c5)c4n3)cc2)n1	i	63
COc1cc(Nc2nc(N3CCc4ccccc4C3)nc3c2ncn3C2CCCCC2)cc(OC)c1OC	i	i
O=C(NC1CC1)c1ccc(-c2nc(NCc3cccc(C(F)(F)F)c3)c3ncn(-c4ccsc4)c3n2)cc1	i	i
CNC(=O)c1ccccc1Nc1nc(Nc2ccc(N3CCOCC3)c(F)c2)ncc1Cl	i	90
COc1cccc(NC(=O)c2cccc(-n3cc(NC(=O)Cc4cccc(C)c4)cn3)c2)c1	i	i
c1ccc2[nH]ccc2c1	nt	83
CC(=O)Nc1ccc(Nc2nc(N3CCC(N4CCOCC4)CC3)ncc2C)cc1	i	i
COc1cc(Nc2ccnc(Nc3cnccn3)n2)cc(OC)c1OC	i	i
COc1cc(Nc2nc(NCCc3ccc(O)cc3)c3[nH]cnc3n2)cc(OC)c1OC	i	75
Cc1ncn(-c2ccc(Nc3ncc4cccc(-c5nc6ccccc6s5)c4n3)cc2)n1	i	i
O=S(c1cc(Cl)cc(Cl)c1O)c1cc(Cl)cc(Cl)c1O	nt	i
Cc1ccccc1-c1nc2scc(CCNC(=O)c3ccccc3F)n2n1	nt	i
c1cc(-n2cnc3c(Nc4ccc(N5CCOCC5)cc4)nc(Nc4ccc(N5CCOCC5)cc4)nc32)cs1	i	i
O=C(Nc1ccc(Oc2ccccc2)cc1)c1ccc2nc(Nc3cccnc3)sc2c1	i	i
COc1cnc(Nc2ccc(N3CCOCC3)cc2)nc1Nc1ccccc1C(N)=O	i	85
c1ccc(CNc2nc(N3CCN(c4ccccn4)CC3)nc3c2ncn3-c2ccccc2)cc1	i	i
CC(C)N(CCNc1nc(Nc2cccc(N(C)C)c2)nc2c1ncn2C1CCCCC1)C(C)C	i	i
COc1cc2nc(NCCN3CCOCC3)nc(NCCN(C(C)C)C(C)C)c2cc1OC	i	i
Cc1c(-c2cnn(C)c2)ccc2cnc(Nc3ccc(-n4cnc(N5CCOCC5)n4)cc3)nc12	i	60
CCNc1nc(Nc2ccc(N3CCOCC3)cc2)c2cc(OC)c(OC)cc2n1	43	i
COc1cc(Nc2nc(Nc3ccc(C(F)(F)F)cc3)nc3nc[nH]c23)cc(OC)c1OC	i	i
c1cc(-c2ccnc(Nc3ccc(-c4nn[nH]n4)cc3)n2)cc(N2CCOCC2)c1	i	i
CNC(=O)c1cnccc1Nc1cc(Nc2ccc3c(c2)CC(=O)N3)ncc1C(F)(F)F	i	i
c1cc(Nc2cc(Nc3ccc(N4CCOCC4)cc3)ncn2)ccn1	i	82
SMILES	ASK1 primary	ULK1 primary
CC(C)NC1CCC(Nc2cc(Nc3ccccc3C(N)=O)c(C(F)(F)F)cn2)CC1 (centres undefined)	i	i
CCCNc1cc(C)nc(N2CCN(Cc3ccc4c(c3)OCO4)CC2)n1	i	i
c1cncc(CNc2nc(Nc3ccc(N4CCOCC4)cc3)c3ncn(C4CCCCC4)c3n2)c1	i	62
CN(C)CCNC(=O)c1ccc2c(c1)CC(c1nc3ncc(-c4ccnc(N)n4)cc3[nH]1)CO2 (centres undefined)	i	i
O=C(Nc1ccc(N2CCOCC2)cc1)C1CCN(c2ccc(Nc3ccc4ncccc4c3)nn2)CC1	i	49
CC(C)n1cnc2c(Nc3ccc(N4CCOCC4)cc3)nc(Nc3ncccn3)nc21	i	i
CS(=O)(=O)c1ccc(-c2ccnc(NCc3ccccc3)n2)cc1	i	i
c1ccc(-c2cnc(NC3CCCCC3)nc2)cc1	nt	i
CC(C)n1c(N2CCc3ccccc3C2)nc2c(NC3CC3)ncnc21	i	i
CC(=O)Nc1ccc(Nc2ccnc(Nc3cccc(N(C)C)c3)n2)cc1	i	i
O=C(CSc1nnc(-c2c[nH]c3ccccc23)o1)N1CCOCC1	nt	i
Cc1[nH]cnc1CN1CCc2c(c3ccccc3n2C)C1=O	nt	78
COc1cc(Nc2nc(NCCO)c3[nH]cnc3n2)cc(OC)c1OC	i	63
c1ccc(Nc2nc(N3CCN(c4ccccn4)CC3)nc3c2ncn3C2CCCCC2)cc1	i	i
CN(C)CCSc1nc(C2COc3ccc(C(=O)NCCN4CCOCC4)cc3C2)nc2ccc(-c3cn[nH]c3)cc12 (centres undefined)	i	i
CC(C)N(CCNc1ccnc(Nc2ccc(C(F)(F)F)cc2)n1)C(C)C	i	i
N#Cc1cc(-c2ccnc(Nc3ccc(N4CCNCC4)cc3)n2)cc(N2CCOCC2)c1	i	93
c1cnc(Nc2nc(Nc3ccc(N4CCOCC4)cc3)c3ncn(C4CCCCC4)c3n2)nc1	i	i
Cc1ccc(-c2cccc3cnc(Nc4cccc(C(=O)NC5CC5)c4)nc23)cn1	i	59
CC(C)NC(=O)c1cccc(NC(=O)Nc2ccc(-c3ccncc3)cc2)c1	i	i
Cc1cc(NCc2cccc(C(F)(F)F)c2)nc(N2CCN(c3ccccn3)CC2)n1	i	i
CC(C)n1cnc2c(NCCO)nc(N3CCN(Cc4ccc5c(c4)OCO5)CC3)nc21	i	i
O=C(c1ccc2cncc(-c3cc4ccccc4o3)c2n1)N1CCCCC1	nt	i
CCN(CC)C(=O)C1CCCN(c2cccc(C(=O)NCCN(C(C)C)C(C)C)n2)C1 (centres undefined)	i	i
COc1ccc(CCNc2nc(Nc3ccc(N4CCOCC4)cc3)nc3c2ncn3C(C)C)cc1	i	i
SMILES	ASK1 primary	ULK1 primary
Cn1cc(-c2ccc(Nc3ncc4ccc(-c5cnn(CCN6CCOCC6)c5)cc4n3)cc2)cn1	i	i
CCN(CC)c1nc(Nc2ccc(N3CCOCC3)cc2)nc(N2CCC(N3CCOCC3)CC2)n1	i	i
Cc1ccc(-c2cccc3cnc(Nc4ccc(C(=O)NC5CC5)cc4)nc23)cn1	i	62
Cc1ncn(-c2ccc(Nc3ncc4cccc(-c5ccncc5F)c4n3)cc2)n1	i	51
Cn1cc(-c2nc(Nc3ccc(-n4cnc(N5CCC(O)CC5)n4)cc3)ncc2Cl)cn1	i	71
O=C(Nc1ccc(N2CCOCC2)cc1)c1cc(NCCCN2CCCC2=O)nc2ccccc12	i	51
O=C(Nc1ccccc1)c1cnc(N2CCCC2CO)s1 (centres undefined)	i	i
Cn1nccc1Nc1ncc(C(=O)Nc2ccc(N3CCOCC3)cc2)s1	i	i
O=C1CCCN1CCCNc1nc(Nc2ccncc2)nc2nc[nH]c12	i	55
Cn1cc(-c2ccc3cnc(Nc4ccc(-n5cnc(N6CCOCC6)n5)cc4)nc3c2-c2ccccc2)cn1	i	i
CC(=O)c1cccc(-c2nc(Nc3ccccc3)c3ncn(C(C)C)c3n2)c1	i	46
CC(=O)Nc1ccc(NC(=O)c2cncc(-c3ccc(C(N)=O)cc3)c2)cc1	i	i
CCNc1nc(NCCc2ccc(O)cc2)c2[nH]cnc2n1	i	i
O=C(NCc1cccc(C(F)(F)F)c1)c1ccc2nc(NCc3ccc4c(c3)OCO4)sc2c1	i	i
CC(C)N(CCNc1nc(N2CCC(N3CCOCC3)CC2)nc2c1ncn2-c1ccsc1)C(C)C	i	i
COc1ccc(CCNC(=O)c2cc(NC3CCC(O)CC3)nc3ccccc23)cc1 (centres undefined)	i	i
Cc1ncn(-c2ccc(Nc3ncc4ccccc4n3)cc2)n1	i	44
Cn1cc(-c2cccc3nc(Nc4ccc(-n5cnc(N6CCOCC6)n5)cc4)ncc23)cn1	i	i
COc1cc2nc(Nc3ccc(N4CCOCC4)cc3)nc(NCCc3ccc(O)cc3)c2cc1OC	i	i
c1cc(N2CCOCC2)ccc1Nc1nc(NC2CC2)c2ncn(C3CCCCC3)c2n1	i	i
COc1ccc(CCNC(=O)c2ccnc(Nc3ccc4ncccc4c3)c2)cc1	i	i
CNC(=O)c1ccccc1Nc1cc(Nc2ccc(N3CCC(N(C)C)C3)cc2OC)ncc1C#N (centres undefined)	i	91
